For four molecules, outcome and AC50 results are on record in PubChem BioAssay (EPA / NIEHS).

Where “and” joins values, the source holds several entries; their conditions need not be identical. Equal entries are not always repeated. Inconclusive results are not listed. Calls of active or inactive are those of the source. How the source made its calls, unless noted: active means hit-call score of the fitted dose curve at least 0.9, where 1 is the maximum; inactive means score below 0.9.

A short description of assay [1]: ATG_NFI_CIS: Attagene CIS-FACTORIAL HepG2 Assay for human Nuclear Factor I (NFI) (AID 2282989). The conditions noted are these: HepG2 cis-regulatory reporter, NFI response element transcription; actives raise or lower the signal. In a few lines:
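After transient transfection of HepG2 with cis-promoter reporter constructs and 24 h dosing, RNA is reverse-transcribed, amplified, 6-FAM end-labelled and HpaI-digested before capillary analysis. Bidirectional curve fitting against DMSO.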

Assay [2] addresses Myc proto-oncogene protein (Homo sapiens) (UniProt P01106). Nature of the assay: ATG_Myc_CIS: Attagene CIS-FACTORIAL HepG2 Assay for human Myelocytomatosis (Myc) Proto-Oncogene Transcription Factor (AID 2282990). Particulars: HepG2, Attagene cis-reporter transcription factor activity; actives raise or lower the signal. Put shortly:
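Fluorescence intensity of reporter-specific cDNA fragments, separated by capillary electrophoresis, gives the signal. Transfected HepG2 cells carrying cis-promoter reporter constructs are incubated with compound for 24 h; DMSO serves as baseline.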

Assay [3] is described as follows: ATG_NF_kB_CIS: Attagene CIS-FACTORIAL HepG2 Assay for human Nuclear Factor Kappa B (NF-kB) (AID 2282991). The conditions noted are these: HepG2 Attagene cis-factorial NF-kB reporter mRNA; actives raise or lower the signal. In a few lines:
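After 24 h compound incubation, transfected HepG2 cells yield total RNA; reporter cDNA is PCR-amplified, end-labelled with 6-FAM, HpaI-digested and analysed on a genetic analyser. Endogenous factor activity, DMSO-referenced bidirectional fit.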

Assay [4] can be described thus: ATG_NRF2_ARE_CIS: Attagene CIS-FACTORIAL HepG2 Assay for human Nuclear Factor Erythroid 2 Related Factor 2 (NFR2) response to Antioxidant Response Elements (ARE) (AID 2282992). Particulars: HepG2 Attagene ARE/NRF2 reporter, transcription factor activity; actives raise or lower the signal. In a few lines:
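Cis-factorial assay: transfected HepG2 reporter library, 24 h dosing, mRNA readout via RT-PCR/CE; DMSO-referenced bidirectional analysis.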

Assay [5] is described as follows: ATG_Oct_MLP_CIS: Attagene CIS-FACTORIAL HepG2 Assay for human Octamer-Binding Transcription Factor (Oct) (AID 2282993). Particulars: HepG2 Attagene cis-factorial Oct reporter, mRNA; actives raise or lower the signal. Put shortly:
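Cells of the HepG2 line express promoter-controlled reporter sequences whose mRNA levels, after 24 h treatment, are measured by RT-PCR and capillary electrophoresis. Increases and decreases are scored relative to DMSO.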

For assay [6], the target named is Cellular tumor antigen p53 (Homo sapiens) (UniProt P04637). Nature of the assay: ATG_p53_CIS: Attagene CIS-FACTORIAL HepG2 Assay for human p53 Transcription Factor (AID 2282994). The conditions noted are these: HepG2 p53 cis-element reporter, Attagene mRNA; actives raise or lower the signal. Put shortly: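 Using HepG2 hepatoma cells carrying cis-acting multiplexed reporters, mRNA induction is detected after a 24 h exposure. Gain- and loss-of-signal responses are fitted relative to DMSO-treated cells.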

Assay [7] concerns the target human Peroxisome Proliferator-activated Receptor alpha (PPARa), PPARA (gene 5465) (UniProt Q07869). In words: ATG_PPARa_TRANS: Attagene TRANS-FACTORIAL HepG2 Assay for human Peroxisome Proliferator-activated Receptor alpha (PPARa) (AID 2283001; active means hit-call score of the fitted dose curve at least 0.9, where 1 is the maximum). Put shortly:
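Measures transcriptional activity of an exogenous chimeric PPARa-Gal4 protein in transiently transfected HepG2 cells after 24 h dosing. Reporter mRNA quantified via RT-PCR and capillary electrophoresis; DMSO served as negative control.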

Assay [8] has as its target human Peroxisome Proliferator-activated Receptor delta (PPARd), PPARD (gene 5467) (UniProt Q03181). In words: ATG_PPARd_TRANS: Attagene TRANS-FACTORIAL HepG2 Assay for human Peroxisome Proliferator-activated Receptor delta (PPARd) (AID 2283002; active means hit-call score of the fitted dose curve at least 0.9, where 1 is the maximum). In a few lines:
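Fluorescence from capillary electrophoresis of labelled RT-PCR reporter fragments gives the signal; DMSO sets baseline. Cells: HepG2 transiently carrying GAL4-UAS reporter units plus chimeric nuclear receptor-Gal4 proteins, exposed to chemicals for 24 h.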

The target in assay [9] is human Retinoic Acid Receptor beta (RARb), RARB (gene 5915) (UniProt P10826). Nature of the assay: ATG_RARb_TRANS: Attagene TRANS-FACTORIAL HepG2 Assay for human Retinoic Acid Receptor beta (AID 2283004; active means hit-call score of the fitted dose curve at least 0.9, where 1 is the maximum). Put shortly:
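HepG2 cells transiently transfected with multiplexed GAL4-UAS reporter units expressing chimeric NR–Gal4 fusions; 24 h compound exposure. Reporter mRNA quantified by RT-PCR, 6-FAM labelling, HpaI digestion and capillary electrophoresis; gain-of-signal fitted against DMSO baseline.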

In assay [10] the target is Peroxisome proliferator-activated receptor gamma (Homo sapiens) (UniProt P37231). Nature of the assay: ATG_PPARg_TRANS: Attagene TRANS-FACTORIAL HepG2 Assay for human Peroxisome Proliferator-activated Receptor-gamma (PPARg) (AID 2283007; active means hit-call score of the fitted dose curve at least 0.9, where 1 is the maximum). Put shortly: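 Liver-derived HepG2 cells expressing an exogenous NR-Gal4 chimera alongside GAL4-UAS reporter genes; 24 h exposure. Fluorescence of reporter RT-PCR products, separated by capillary electrophoresis, gives mRNA induction relative to DMSO.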

Assay [11] has as its target human Retinoic Acid Receptor gamma (RARg), RARG (gene 5916) (UniProt P13631). Nature of the assay: ATG_RARg_TRANS: Attagene TRANS-FACTORIAL HepG2 Assay for human Retinoic Acid Receptor gamma (RARg) (AID 2283009; active means hit-call score of the fitted dose curve at least 0.9, where 1 is the maximum). In a few lines:
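HepG2 cells transiently transfected with multiplexed reporter units expressing chimeric RARg-GAL4 and GAL4-UAS-driven reporters; 24 h compound exposure. Reporter mRNA quantified by RT-PCR with fluorescent labelling and capillary electrophoresis; gain-of-signal fitted relative to DMSO baseline.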

Assay [12] can be described thus: BSK_3C_TissueFactor: BioMAP Diversity Plus: 3C Assay for Tissue Factor Biomarker Activity (AID 2282997). Particulars: BioMAP 3C HUVEC, tissue factor biomarker readout; actives raise or lower the signal. Put shortly: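 Primary human umbilical vein endothelial cells in the 3C system were exposed to test chemical for 24 h, then Tissue Factor measured by ELISA. Activity was fitted bidirectionally against DMSO as negative control and baseline.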

The nature of assay [13]: BSK_3C_uPAR: BioMAP Diversity Plus: 3C Assay for Urokinase-type plasminogen activator receptor (uPAR) Biomarker Activity (AID 2282998). Particulars: BioMAP 3C HUVEC, uPAR biomarker ELISA; actives raise or lower the signal. Put shortly: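 Endothelial primary cells of human umbilical vein origin received test chemical; 24 h later uPAR was assayed by ELISA. Fitting was bidirectional, DMSO as negative control.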

Assay [14] in a line: BSK_3C_VCAM1: BioMAP Diversity Plus: 3C Assay for Vascular cell adhesion molecule 1 (VCAM1) Biomarker Activity (AID 2282999). Particulars: BioMAP 3C HUVEC, VCAM1 ELISA, cytokine-stimulated; actives raise or lower the signal. In a few lines: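 Human umbilical vein endothelial cells (3C system), biomarker read by ELISA 24 h after dosing; bidirectional fit against DMSO baseline. Cytotoxicity tracked by SRB total-protein staining in parallel cultures at biomarker time.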

Assay [15] is described as follows: BSK_4H_Eotaxin3: BioMAP Diversity Plus: 4H Assay for Eotaxin 3 Biomarker Activity (AID 2283000).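 Further: CCL26 protein level quantified by ELISA in parallel with SRB cytotoxicity check.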 Particulars: primary human endothelial cells (HUVEC); actives raise or lower the signal. Put shortly: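 HUVEC, 24 h post-dose, ELISA for Eotaxin-3/CCL26. Gain or loss of signal fitted bidirectionally vs DMSO baseline.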
Read-out in assay [16]: Intercellular Adhesion Molecule 1 (ICAM1), ICAM1 (gene 3383)
Nature of the assay: BSK_3C_ICAM1: BioMAP Diversity Plus: 3C Assay for Intercellular Adhesion Molecule 1 (ICAM1) Biomarker Activity (AID 2283003). The conditions noted are these: primary human endothelial cells (HUVEC); actives raise or lower the signal. Put shortly:
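Primary human umbilical vein endothelial cells in the BioMAP 3C system were exposed to chemicals for 24 h, then ICAM-1 was quantified by ELISA. Activity was fitted bidirectionally against the DMSO negative control baseline.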

Assay [17] has as its target Retinoic acid receptor alpha (Homo sapiens) (UniProt P10276). In words: ATG_RARa_TRANS: Attagene TRANS-FACTORIAL HepG2 Assay for human Retinoic Acid Receptor alpha (RARa) (AID 2283005; active means hit-call score of the fitted dose curve at least 0.9, where 1 is the maximum). Put shortly: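 HepG2 transiently transfected with multiplex GAL4-UAS reporter units including a human RARa–GAL4 chimera; 24 h compound exposure. Reporter mRNA quantified by RT-PCR, 6-FAM labeling and capillary electrophoresis; gain of signal versus DMSO.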

The nature of assay [18]: BSK_3C_Proliferation: Cell Proliferation Assessment in the BioMAP Diversity Plus: 3C Assay (AID 2283006).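 On AC50: potency may reflect either rise or fall in cell number versus DMSO.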 Particulars: primary human endothelial cells (HUVEC). In a few lines:
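Human umbilical vein endothelial cells were grown sub-confluent and exposed to chemical for 48 h, then fixed with 10% TCA and stained with 0.1% sulforhodamine B; absorbance at 560 nm gave relative cell number, fitted bidirectionally against DMSO baseline.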

For assay [19], the target named is Nuclear receptor subfamily 1 group I member 2 (Homo sapiens) (UniProt O75469). In words: ATG_PXR_TRANS: Attagene TRANS-FACTORIAL HepG2 Assay for human Pregnane X Receptor (PXR) (AID 2283008; active means hit-call score of the fitted dose curve at least 0.9, where 1 is the maximum). In a few lines: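 Fluorescence intensity of FAM-labelled, HpaI-digested reporter amplicons, separated by capillary electrophoresis, quantifies induction. HepG2 cells with PXR-Gal4 trans-reporter system were exposed 24 h; DMSO defines baseline.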
Sequence of Nuclear receptor subfamily 1 group I member 2 (Homo sapiens) (O75469 whole entry, looked up, the tested form may be a part): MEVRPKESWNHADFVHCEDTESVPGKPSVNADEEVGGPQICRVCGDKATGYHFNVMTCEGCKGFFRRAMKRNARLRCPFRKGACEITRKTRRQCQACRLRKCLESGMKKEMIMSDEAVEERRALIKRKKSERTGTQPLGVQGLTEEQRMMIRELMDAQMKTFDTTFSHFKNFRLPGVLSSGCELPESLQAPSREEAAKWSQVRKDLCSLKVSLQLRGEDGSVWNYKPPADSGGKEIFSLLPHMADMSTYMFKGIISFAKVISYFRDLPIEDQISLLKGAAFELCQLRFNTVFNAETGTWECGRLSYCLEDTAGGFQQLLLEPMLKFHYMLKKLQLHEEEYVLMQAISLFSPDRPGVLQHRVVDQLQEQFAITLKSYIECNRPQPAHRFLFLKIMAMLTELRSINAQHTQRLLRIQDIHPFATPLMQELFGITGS

Sequence of Peroxisome proliferator-activated receptor gamma (Homo sapiens) (P37231 whole entry, looked up, the tested form may be a part): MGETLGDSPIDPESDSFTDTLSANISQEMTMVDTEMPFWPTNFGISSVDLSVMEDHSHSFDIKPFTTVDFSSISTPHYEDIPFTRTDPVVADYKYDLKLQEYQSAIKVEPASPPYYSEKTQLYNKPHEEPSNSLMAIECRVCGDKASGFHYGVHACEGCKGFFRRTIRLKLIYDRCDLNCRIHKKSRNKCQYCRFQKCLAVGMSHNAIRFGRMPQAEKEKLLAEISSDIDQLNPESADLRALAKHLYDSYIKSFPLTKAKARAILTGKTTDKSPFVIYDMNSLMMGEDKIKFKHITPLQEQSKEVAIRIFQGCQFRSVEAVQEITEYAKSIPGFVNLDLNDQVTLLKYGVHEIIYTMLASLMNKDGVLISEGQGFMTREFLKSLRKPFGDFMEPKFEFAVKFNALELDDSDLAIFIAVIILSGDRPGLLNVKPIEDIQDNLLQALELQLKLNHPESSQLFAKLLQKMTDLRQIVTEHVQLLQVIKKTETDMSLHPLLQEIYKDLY
Sequence of Myc proto-oncogene protein (Homo sapiens) (P01106 whole entry, looked up, the tested form may be a part): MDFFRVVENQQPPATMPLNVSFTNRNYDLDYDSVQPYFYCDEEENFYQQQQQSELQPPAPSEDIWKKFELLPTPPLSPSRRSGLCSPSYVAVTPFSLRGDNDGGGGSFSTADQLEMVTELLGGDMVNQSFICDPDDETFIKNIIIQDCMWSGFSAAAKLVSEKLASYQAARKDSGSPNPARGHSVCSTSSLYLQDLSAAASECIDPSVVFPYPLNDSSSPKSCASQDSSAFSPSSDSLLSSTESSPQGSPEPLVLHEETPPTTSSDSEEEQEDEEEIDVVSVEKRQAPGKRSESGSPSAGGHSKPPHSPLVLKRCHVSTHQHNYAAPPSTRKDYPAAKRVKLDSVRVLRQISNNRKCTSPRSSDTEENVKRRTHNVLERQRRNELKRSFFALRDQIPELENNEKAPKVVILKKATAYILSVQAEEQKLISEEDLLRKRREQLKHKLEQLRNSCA
Sequence of human Peroxisome Proliferator-activated Receptor delta (PPARd), PPARD (gene 5467) (Q03181 whole entry, looked up, the tested form may be a part): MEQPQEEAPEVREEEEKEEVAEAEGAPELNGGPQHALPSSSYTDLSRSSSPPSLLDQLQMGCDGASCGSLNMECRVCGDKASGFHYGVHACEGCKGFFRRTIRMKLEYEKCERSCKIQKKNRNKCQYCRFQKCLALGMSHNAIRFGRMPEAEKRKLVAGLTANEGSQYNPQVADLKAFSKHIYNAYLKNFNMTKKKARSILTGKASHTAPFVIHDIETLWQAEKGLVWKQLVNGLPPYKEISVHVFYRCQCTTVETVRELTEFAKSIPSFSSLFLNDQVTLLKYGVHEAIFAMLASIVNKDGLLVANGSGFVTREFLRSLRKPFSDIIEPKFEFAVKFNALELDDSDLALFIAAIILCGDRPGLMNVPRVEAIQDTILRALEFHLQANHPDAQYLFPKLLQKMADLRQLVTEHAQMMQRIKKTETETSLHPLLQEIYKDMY
Sequence of Cellular tumor antigen p53 (Homo sapiens) (P04637 whole entry, looked up): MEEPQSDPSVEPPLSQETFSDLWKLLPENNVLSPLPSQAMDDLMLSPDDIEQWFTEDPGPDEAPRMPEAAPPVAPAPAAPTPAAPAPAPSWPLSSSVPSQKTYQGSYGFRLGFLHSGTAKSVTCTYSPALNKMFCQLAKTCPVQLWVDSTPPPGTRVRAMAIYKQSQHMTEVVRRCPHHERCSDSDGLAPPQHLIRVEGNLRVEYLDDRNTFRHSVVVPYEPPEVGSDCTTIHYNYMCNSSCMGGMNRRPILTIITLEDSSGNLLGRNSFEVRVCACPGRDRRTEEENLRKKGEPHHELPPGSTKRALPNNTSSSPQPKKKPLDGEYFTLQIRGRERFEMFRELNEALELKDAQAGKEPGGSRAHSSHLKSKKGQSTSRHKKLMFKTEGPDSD
Sequence of human Peroxisome Proliferator-activated Receptor alpha (PPARa), PPARA (gene 5465) (Q07869 whole entry, looked up, the tested form may be a part): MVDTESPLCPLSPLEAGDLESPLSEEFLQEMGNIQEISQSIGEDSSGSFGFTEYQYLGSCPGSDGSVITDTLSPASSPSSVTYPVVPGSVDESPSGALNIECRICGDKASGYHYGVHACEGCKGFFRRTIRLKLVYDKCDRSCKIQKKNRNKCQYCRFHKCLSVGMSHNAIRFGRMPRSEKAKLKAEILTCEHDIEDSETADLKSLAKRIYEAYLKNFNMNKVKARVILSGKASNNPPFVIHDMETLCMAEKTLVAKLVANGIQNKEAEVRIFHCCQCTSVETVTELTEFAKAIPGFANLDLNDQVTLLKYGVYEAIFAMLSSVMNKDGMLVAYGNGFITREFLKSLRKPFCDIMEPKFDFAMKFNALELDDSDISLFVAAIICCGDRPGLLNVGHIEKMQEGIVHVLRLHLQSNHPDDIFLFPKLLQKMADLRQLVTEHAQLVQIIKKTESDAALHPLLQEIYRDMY
Sequence of human Retinoic Acid Receptor beta (RARb), RARB (gene 5915) (P10826 whole entry, looked up, the tested form may be a part): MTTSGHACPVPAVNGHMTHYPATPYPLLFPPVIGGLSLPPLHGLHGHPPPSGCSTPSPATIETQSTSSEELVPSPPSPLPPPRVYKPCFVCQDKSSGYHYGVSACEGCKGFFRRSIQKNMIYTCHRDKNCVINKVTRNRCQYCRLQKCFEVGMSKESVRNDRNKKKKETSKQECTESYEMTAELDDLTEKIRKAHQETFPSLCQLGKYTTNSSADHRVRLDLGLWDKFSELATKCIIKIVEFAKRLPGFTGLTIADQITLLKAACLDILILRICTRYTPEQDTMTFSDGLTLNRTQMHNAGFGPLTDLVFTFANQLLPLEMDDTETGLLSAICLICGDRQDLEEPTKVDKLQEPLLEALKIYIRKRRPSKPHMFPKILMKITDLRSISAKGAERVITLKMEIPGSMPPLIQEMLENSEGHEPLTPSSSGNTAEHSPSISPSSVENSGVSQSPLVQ
Sequence of human Retinoic Acid Receptor gamma (RARg), RARG (gene 5916) (P13631 whole entry, looked up, the tested form may be a part): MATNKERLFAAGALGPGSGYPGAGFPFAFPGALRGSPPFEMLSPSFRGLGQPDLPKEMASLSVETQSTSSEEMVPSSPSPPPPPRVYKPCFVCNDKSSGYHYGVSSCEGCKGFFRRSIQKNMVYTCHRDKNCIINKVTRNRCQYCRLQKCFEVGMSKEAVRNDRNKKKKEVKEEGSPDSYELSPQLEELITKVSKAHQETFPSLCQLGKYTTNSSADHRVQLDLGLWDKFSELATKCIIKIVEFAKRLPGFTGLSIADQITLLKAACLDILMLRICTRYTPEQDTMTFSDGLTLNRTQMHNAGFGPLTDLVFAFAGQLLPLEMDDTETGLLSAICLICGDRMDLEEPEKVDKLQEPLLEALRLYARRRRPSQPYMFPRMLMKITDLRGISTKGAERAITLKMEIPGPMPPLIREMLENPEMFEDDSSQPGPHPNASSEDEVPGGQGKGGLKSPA
Sequence of Retinoic acid receptor alpha (Homo sapiens) (P10276 whole entry, looked up, the tested form may be a part): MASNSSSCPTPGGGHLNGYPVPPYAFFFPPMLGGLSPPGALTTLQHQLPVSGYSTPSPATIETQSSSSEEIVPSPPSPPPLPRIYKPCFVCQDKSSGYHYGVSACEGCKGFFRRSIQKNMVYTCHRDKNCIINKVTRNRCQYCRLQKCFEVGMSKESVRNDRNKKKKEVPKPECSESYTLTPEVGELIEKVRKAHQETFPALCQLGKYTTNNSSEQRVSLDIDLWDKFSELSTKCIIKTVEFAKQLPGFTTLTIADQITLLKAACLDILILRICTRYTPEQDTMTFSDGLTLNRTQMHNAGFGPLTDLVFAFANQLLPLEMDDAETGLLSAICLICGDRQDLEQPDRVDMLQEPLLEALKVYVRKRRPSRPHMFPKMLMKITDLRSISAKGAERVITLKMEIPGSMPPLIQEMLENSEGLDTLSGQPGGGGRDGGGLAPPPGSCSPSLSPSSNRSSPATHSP

Take `C[Si](C)(C)O[Si](C)(C)C`: the call in assay [1], in assay [2], in assay [3], in assay [4], in [5] and in assay [6] was inactive. In addition, the molecule was classed as inactive in [7] and in [8].
Consider `CCCCCCCCCCCC(=O)OC[C@@H](O)[C@H]1OC[C@H](O)[C@H]1O`, for which the call in assay [1], in assay [2], in assay [3], in assay [4], in [5] and in assay [6] was inactive. In addition, the molecule was classed as inactive in assay [7], in [8], in assay [9], in assay [10] and in assay [11].
For the molecule `CC(=O)c1c(C)c([N+](=O)[O-])c(C(C)(C)C)c([N+](=O)[O-])c1C`, the outcome in [1], in assay [2], in assay [3], in assay [4], in assay [5] and in assay [6] was inactive. Also, the result in assay [12], in assay [13], in [14], in assay [15], in [8] and in [16] was inactive. In addition, the result in assay [9], in [17], in [18], in [10] and in assay [11] was inactive. For the same molecule, the AC50 in assay [19] is 1.84 µM (active).
In the case of `CCOC(=O)C(C#N)=C(c1ccccc1)c1ccccc1`, the result in [1], in assay [2], in [3], in assay [5], in [6] and in assay [12] was inactive. The result in [13], in assay [14], in assay [15], in [8] and in assay [16] was inactive. For the same molecule, the AC50 in assay [4] was 27.6 µM (active); in assay [18] it was 20 µM (active) and 8.88 µM (active); in assay [10] it was 7.45 µM (active); in assay [19] it was 1.24 µM (active).
